From PubChem BioAssay (NCI)
About 83,000 compounds went through this panel and 20% of them were active in at least one assay; those are over-represented in the sample as a whole.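 Results are percent growth after 48 hours of single-concentration exposure. 100 means growth as in untreated cells, lower positive values show inhibition; negative values down to -100 show cell death.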 Activity calls are given as the source filed them. How the source made its calls: active means growth percent below 10; inactive means the rest.

Assays:
Assay in all cases: NCI-60 one-dose screen, 48 h (100 = growth as untreated, 0 = no growth, -100 = all killed)
Settings in all cases: 10 µM unless noted
NCI-H23 lung = test system: NCI-H23 lung
NCI-H226 lung = test system: NCI-H226 lung
NCI-H322M lung = test system: NCI-H322M lung
HOP-62 NSCLC = test system: HOP-62 NSCLC
NCI-H460 lung = test system: NCI-H460 lung
HOP-92 NSCLC = test system: HOP-92 NSCLC
NCI-H522 lung = test system: NCI-H522 lung
A549/ATCC NSCLC = test system: A549/ATCC NSCLC
786-0 renal = test system: 786-0 renal
COLO 205 colon = test system: COLO 205 colon
DU-145 prostate = test system: DU-145 prostate
K-562 leukemia = test system: K-562 leukemia
MALME-3M melanoma = test system: MALME-3M melanoma
MDA-MB-231 breast = test system: MDA-MB-231 breast
RXF 393 renal = test system: RXF 393 renal
SF-268 CNS = test system: SF-268 CNS
SF-295 CNS = test system: SF-295 CNS
SF-539 CNS = test system: SF-539 CNS
UACC-257 melanoma = test system: UACC-257 melanoma
M14 melanoma = test system: M14 melanoma

Measured: growth

CCOC(=O)c1c(C)oc2ncnc(N3CCN(C(=O)COc4ccc(SC)cc4)CC3)c12
inactive: NCI-H23 lung 93.9% | NCI-H226 lung 83.3% | NCI-H322M lung 99.3% | HOP-62 NSCLC 86.4% | NCI-H460 lung 98.7% | HOP-92 NSCLC 78.9% | NCI-H522 lung 74.9% | A549/ATCC NSCLC 90.2% | 786-0 renal 95.8% | COLO 205 colon 98% | DU-145 prostate 99.6% | K-562 leukemia 82.4% | MALME-3M melanoma 105% | MDA-MB-231 breast 88.6% | RXF 393 renal 99.7% | SF-268 CNS 92.7% | SF-295 CNS 88.2% | SF-539 CNS 93.5% | UACC-257 melanoma 95% | M14 melanoma 97.9%

C=CCSSC1N=CNc2nc[nH]c21 (stereo not given)
active: HOP-62 NSCLC 1.1% | NCI-H522 lung 0.803% | M14 melanoma 8.72%
inactive: NCI-H23 lung 54.6% | NCI-H226 lung 73% | NCI-H322M lung 42.8% | NCI-H460 lung 52.5% | HOP-92 NSCLC 30.8% | A549/ATCC NSCLC 95.1% | 786-0 renal 13.9% | COLO 205 colon 34.9% | DU-145 prostate 35.8% | K-562 leukemia 11.9% | MALME-3M melanoma 29.9% | MDA-MB-231 breast 39.8% | RXF 393 renal 42.5% | SF-268 CNS 27.6% | SF-295 CNS 33.2% | SF-539 CNS 16.4% | UACC-257 melanoma 43.6%

COc1ccc(/C=C2\Oc3cc(OCCCCN4CCCC4)ccc3C2=O)cc1
inactive: NCI-H23 lung 83.3% | NCI-H226 lung 94.5% | NCI-H322M lung 98.6% | HOP-62 NSCLC 91.7% | HOP-92 NSCLC 73.7% | NCI-H522 lung 91.9% | A549/ATCC NSCLC 79.3% | 786-0 renal 85.2% | COLO 205 colon 86.4% | DU-145 prostate 95% | MALME-3M melanoma 110% | MDA-MB-231 breast 91.3% | RXF 393 renal 74.5% | SF-268 CNS 87.9% | SF-295 CNS 83.5% | SF-539 CNS 42.4% | UACC-257 melanoma 96.9% | M14 melanoma 86.2%
active: NCI-H460 lung 1.37% | K-562 leukemia -40.3%

CC(C)(C)c1cc(/C=N\NC(=O)/C=C/C=C/c2ccc3c(c2)OCO3)c(O)c(C(C)(C)C)c1
inactive: NCI-H23 lung 90.5% | NCI-H226 lung 75.9% | NCI-H322M lung 63.5% | HOP-62 NSCLC 66.8% | NCI-H460 lung 39.6% | HOP-92 NSCLC 88.5% | NCI-H522 lung 80.1% | A549/ATCC NSCLC 87.5% | 786-0 renal 85.4% | COLO 205 colon 94% | DU-145 prostate 56% | K-562 leukemia 59.9% | MALME-3M melanoma 71.3% | MDA-MB-231 breast 79% | RXF 393 renal 94.6% | SF-268 CNS 67.4% | SF-295 CNS 92.9% | SF-539 CNS 87.5% | UACC-257 melanoma 88% | M14 melanoma 73.3%

CNC(=O)c1cc(Oc2ccc(NC(=O)Nc3ccc(Cl)c(OC(F)(F)F)c3)c(F)c2)ccn1
active: NCI-H23 lung 7.09% | NCI-H522 lung 5.56% | COLO 205 colon 6.8% | K-562 leukemia 6.83% | MALME-3M melanoma 1.66% | UACC-257 melanoma 1.86% | M14 melanoma 4.35%
inactive: NCI-H226 lung 31.5% | NCI-H322M lung 71.7% | HOP-62 NSCLC 39% | NCI-H460 lung 37.4% | HOP-92 NSCLC 28.9% | A549/ATCC NSCLC 24.7% | 786-0 renal 58% | DU-145 prostate 56.7% | MDA-MB-231 breast 35.3% | RXF 393 renal 82.3% | SF-268 CNS 45.2% | SF-295 CNS 21.3% | SF-539 CNS 50.6%

Cn1ncc2c(=O)nc3c(-c4ccccc4)n[nH]n3c21
inactive: NCI-H23 lung 101% | NCI-H226 lung 91.9% | NCI-H322M lung 80.9% | HOP-62 NSCLC 95.5% | NCI-H460 lung 103% | HOP-92 NSCLC 116% | NCI-H522 lung 73.2% | A549/ATCC NSCLC 101% | 786-0 renal 99.9% | COLO 205 colon 119% | DU-145 prostate 101% | K-562 leukemia 119% | MALME-3M melanoma 98.6% | MDA-MB-231 breast 102% | RXF 393 renal 121% | SF-268 CNS 101% | SF-295 CNS 84.5% | SF-539 CNS 96.2% | UACC-257 melanoma 98.7% | M14 melanoma 104%

CCOC(=O)c1c(C)oc2ncnc(N3CCN(C(=S)Nc4ccccc4)CC3)c12
inactive: NCI-H23 lung 90.8% | NCI-H226 lung 87.2% | NCI-H322M lung 92.3% | HOP-62 NSCLC 87.2% | NCI-H460 lung 103% | HOP-92 NSCLC 83.3% | NCI-H522 lung 80.9% | A549/ATCC NSCLC 92% | 786-0 renal 97.8% | COLO 205 colon 104% | DU-145 prostate 101% | K-562 leukemia 85% | MALME-3M melanoma 99.9% | MDA-MB-231 breast 89.1% | RXF 393 renal 90.8% | SF-268 CNS 94.1% | SF-295 CNS 96% | SF-539 CNS 91.8% | UACC-257 melanoma 98% | M14 melanoma 104%
